Data reported in the supplement of paper PMC6555819.

Assays:
Assay in all cases: PBM binding z-score (relative to random genomic background probes); higher = stronger binding; sequences stand for … in GC…GCGATTGACAGCGTAGAATGAAGG
[1] = test system: FXR:RXRa (NR concentration 270 nM, RXRa partner concentration 90 nM)
In short: (§1)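 Custom Agilent 4×180K protein-binding microarrays carried double-stranded probes, each with a 34-nt variable region. These regions held direct-repeat seeds, single-nucleotide variants, half-site ablations and random human genomic background sequences. Ligand-free nuclear receptor dimers were incubated on the arrays for 1 h, antibodies against each partner (one per run) detected binding, and scanned fluorescence was regression-normalized. Binding z-scores take the random background probes as reference.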

[2] = test system: LXRa:RXRa (NR concentration 270 nM, RXRa partner concentration 90 nM)
In short: as §1

[3] = test system: LXRa homodimer (NR concentration 270 nM)
In short: as §1

[4] = test system: LXRb:RXRa (NR concentration 270 nM, RXRa partner concentration 90 nM)
In short: as §1

[5] = test system: LXRb homodimer (NR concentration 270 nM)
In short: as §1

[6] = test system: PPARa:RXRa (NR concentration 270 nM, RXRa partner concentration 90 nM)
In short: as §1

[7] = test system: PPARg:RXRa (NR concentration 180 nM, RXRa partner concentration 90 nM)
In short: as §1

[8] = test system: PPARg:RXRa 270nM:90nM, anti-RXR (NR concentration 270 nM, RXRa partner concentration 90 nM)
In short: as §1

[9] = test system: PPARg:RXRa 30nM:10nM, anti-RXR (NR concentration 30 nM, RXRa partner concentration 10 nM)
In short: as §1

[10] = test system: PPARg:RXRa 90nM:30nM, anti-RXR (NR concentration 90 nM, RXRa partner concentration 30 nM)
In short: as §1

[11] = test system: PPARg:RXRa DBDmut IVT, anti-RXR (DBD mutation: RXRa K156A/R161A, NR concentration 270 nM, RXRa partner concentration 90 nM)
In short: as §1

[12] = test system: PPARg:RXRa IVT, anti-PPARg (NR concentration 270 nM, RXRa partner concentration 90 nM)
In short: as §1

[13] = test system: PPARg DBDmut:RXRa IVT, anti-PPARg (DBD mutation: PPARg1 K132A/R137A, NR concentration 270 nM, RXRa partner concentration 90 nM)
In short: as §1

[14] = test system: PPARg DBDmut IVT, anti-PPARg (DBD mutation: PPARg1 K132A/R137A, NR concentration 270 nM)
In short: as §1

[15] = test system: PPARg homodimer (NR concentration 180 nM)
In short: as §1

[16] = test system: PXR:RXRa (NR concentration 270 nM, RXRa partner concentration 90 nM)
In short: as §1

[17] = test system: PXR homodimer (NR concentration 270 nM)
In short: as §1

[18] = test system: RARa:RXR (NR concentration 270 nM, RXRa partner concentration 90 nM)
In short: as §1

[19] = test system: RARa homodimer (NR concentration 270 nM)
In short: as §1

[20] = test system: RARb:RXRa (NR concentration 270 nM, RXRa partner concentration 90 nM)
In short: as §1

Sequence	PBM binding z-score [1]	PBM binding z-score [2]	PBM binding z-score [3]	PBM binding z-score [4]	PBM binding z-score [5]	PBM binding z-score [6]	PBM binding z-score [7]	PBM binding z-score [8]	PBM binding z-score [9]	PBM binding z-score [10]	PBM binding z-score [11]	PBM binding z-score [12]	PBM binding z-score [13]	PBM binding z-score [14]	PBM binding z-score [15]	PBM binding z-score [16]	PBM binding z-score [17]	PBM binding z-score [18]	PBM binding z-score [19]	PBM binding z-score [20]
AGAATGAGGTTATTAAGATCAGGGATTTGCGGTC	1.64	1.59	0.335	1.29	0.376	2.39	1.5	1.92	0.623	1.21	3.56	2.51	1.03	0.211	0.911	1.23	0.655	1.64	0.863	1.37
CCGACTGCGGCATAAGGTTACCATAAGCCAGCCC	0.434	1.84	-0.038	0.877	-0.74	0.702	0.575	0.243	-0.468	-0.29	-0.303	-0.677	-0.568	-0.753	0.108	0.121	-0.316	0.892	0.0382	0.791
TCATATAGGTAATACAGGTGAAGGTCGGCATCTA	1.22	1.34	0.87	1.02	0.522	2.28	1.83	3.03	4.02	3.78	4.61	3.61	1.2	1.45	1.83	1.16	0.89	1.69	2.17	1.22
ATCTCTAGGTAAAGTTCACTGAAAGATCGATAGA	2.15	3.16	3.22	2.37	1.29	3.64	5.42	5.61	4.25	5.65	2.42	3.28	2.5	1.51	2.51	3.54	2.92	2.82	1.43	3.51
GCGACAGGGGCATCAGCAGGTTACCATAACTTAA	0.0406	0.297	-0.329	1.42	-0.683	1.33	0.386	0.0152	-0.411	-0.547	0.0717	-0.102	-1.02	-1.18	0.4	0.643	0.0793	1.08	-0.68	1.27
GCGGACAGGTGAAACGCAGGTAACTCAGGGTGGC	-0.363	-0.0756	-0.541	-0.243	-1.43	0.799	0.338	-0.205	-1.01	-0.756	1.08	0.64	-0.773	-1.81	-0.69	-0.362	-0.597	0.177	-1.07	0.934
AGTCGAAGTTCAGGACGAGGTAACGTAAAGCACG	1.05	1.05	-0.0607	0.485	-0.831	1.49	1.27	1.11	0.224	0.868	-0.408	0.263	-0.282	-0.353	0.469	1.19	0.0866	1.42	0.0687	2.41
TCTTGTAGATCAGCAGGTTAAGAACGCTGGCCAA	-0.138	-0.0946	-0.388	0.178	-0.52	0.745	-0.296	1.38	2.39	1.59	1.41	0.294	-0.675	-0.754	-0.66	-0.00865	-0.543	0.211	-0.75	0.0804
TTACCAAGGTGAGCTCAGGTCGTTGATCCAACTC	1.26	0.561	-0.29	0.42	-1.08	0.894	-0.199	0.203	-0.185	-0.151	1.23	1.8	0.00673	-0.46	-0.274	3.09	-0.622	0.823	-0.956	1.33
CGAACTAGGTCAGAACATGACAGTGAAGGATGAT	0.703	0.762	-0.0558	0.426	-0.161	3.07	5.35	4.49	2.05	3.4	6.77	7.31	2.34	1.77	1.17	0.243	-0.286	0.937	0.0136	2.58
CCGACTGGGACATAAGGTTACCATAAGCCAGCCC	0.338	2.04	0.14	0.621	-0.915	1.21	1.61	2.59	0.545	1.96	1.57	0.909	-1.05	-1.68	0.314	0.0588	-0.0723	0.922	-0.0116	1.05
CCTGCTAGGTCAACGGTCAGCTAAAGCAGCTCGC	4.13	3.09	0.58	2.17	0.4	4	6.12	6.08	3.98	6.08	4.82	4.76	0.645	-0.543	2.2	1.8	-0.372	2.89	0.262	4.45
GCTGCTAGGTCAACTGATGGTCAGCAAAAGCTCG	4.32	3.25	0.157	2.12	0.113	3.81	2.95	3.41	0.384	2.37	4.86	3.95	-0.344	0.121	1.67	1.68	-0.304	2.93	0.266	4.52
CCTTACGGGGCAAGGTTATAGCACGGGTGGTACG	0.333	0.325	-0.577	0.153	-0.736	1.33	0.791	0.819	-0.199	0.442	-0.0352	0.442	-0.313	-0.783	0.309	0.145	-0.13	0.546	0.0698	1.78
TCTATTAGTTGAACGGCAACCGACGAGTCCGTTT	0.294	0.618	0.311	0.621	0.735	0.859	0.133	1.87	3.63	2.83	2.15	0.0618	0.259	0.73	0.735	0.661	0.768	0.372	0.868	0.424
CTCGAAAGGTCGTGCTCAGGTAAGTATACCAAAC	5.43	4.11	0.35	3.55	0.134	5.08	2.41	4.23	1.01	2.94	0.999	1.78	0.44	-0.41	1.63	3.24	0.482	3.73	0.0606	3.99
TCATATAGGTAGACAGGTGAAAGTCCGTAAGTTA	0.952	1.11	0.173	0.898	-0.226	1.32	0.974	2.5	3.79	3.27	3.02	1.33	1.18	0.507	1.25	0.852	0.981	0.512	1.24	0.76
TCTTGTAGATCAAGCAGGCTAAGAAAGCCTGAGT	-0.142	-0.307	-0.525	-0.376	-0.474	0.113	-0.409	0.913	2.4	1.59	1.46	0.173	-0.469	1.11	-0.6	-0.424	-0.306	-0.588	-1.2	-0.756
CTCGCAAGGTCGTGCTCAGGTGAGTATACCAAAC	2.12	1.71	-0.122	1.37	-0.498	2.81	0.423	1.04	-0.426	0.224	0.0828	0.996	-0.606	-0.427	0.113	1.76	-0.272	2.37	-0.702	2.47
TCGAGTAGGTTAGTCGGGCCATTCAGCCAACATA	-0.164	-0.373	-0.481	-0.437	-1.41	0.324	-0.134	0.911	0.94	0.798	1.97	1.9	-0.829	-1.18	-0.154	-0.339	-0.506	-0.314	-1	0.287
TCTTGTAGATCAAAAGGAGGTTAAGAAAGATCGA	0.895	1.83	0.268	1.37	-0.229	1.81	0.335	2.02	2.91	2.36	1.99	1.45	0.192	0.409	0.066	0.871	0.0133	1.12	0.597	0.428
ACTAGCAGGCCAAGGGTCACTTAAGATTAGTCCG	2.62	2.89	0.394	3	-0.323	4.28	8.13	7.44	5.78	8.65	1.3	3.66	0.182	-0.252	2.04	3.33	-0.0435	4.13	0.362	3.39
TGATATAGGTAAAGGTGAAAGTCGAACGATATGA	1.07	1.26	0.291	1.47	0.036	3.47	5.08	5.2	3.64	5.25	4.83	5.52	1.32	0.962	2.3	0.991	0.297	1.93	1.63	1.8
CGTCCAAGGTCAATGCTAGGTCGGTGAAAGCATT	5.99	4.42	0.539	3.19	0.14	4.79	3.29	4.06	1.09	2.58	3.27	3.65	-0.723	-0.78	1.98	3.86	0.759	4.18	0.419	4.95
AAAACGAGGGCAATGAGTTGATAGCACGGGTGGC	0.531	0.364	-0.353	-0.0182	-0.657	1.55	2.02	1.44	0.0987	0.879	5.04	3.79	1.2	0.681	0.0756	1.86	4.72	0.593	-0.42	2.18
GGTACGAGGGCAAGTTGATAGCAGAGTTTGATGG	0.998	0.455	-0.268	0.434	-0.129	1.02	0.722	0.456	-0.104	0.235	2.1	1.59	-0.734	-1	0.42	1.06	0.796	0.502	0.101	2.75
CCTACTGGGCCAGGAAAGGTCATTGATTCAGTGA	3.42	4.12	3.32	3.74	-0.202	4.18	1.95	3.03	0.929	2.15	2.65	3.05	-0.225	-1.01	2.36	4.78	0.786	4.87	0.0596	3.71
GCTAGTTGGTCAGTAAAAGCTCACACACCGGTCG	-0.135	-0.249	-0.0683	-0.56	-0.539	-0.386	0.13	-0.0391	-0.355	-0.193	0.623	-0.0359	-1.02	-0.165	-0.00408	-0.622	-0.0329	-0.419	0.154	0.596
